Vaccinia Venus: vaccinia inhibition (Venus reporter) | Vaccinia virus Venus reporter expression, fluorescence | Potency, µM (doses to about 36.5 µM), without a hit: top-dose activity change, negative = inhibition, most hits filed as inhibitors | actives 0.46% (n = 330,000) | AID 720580; calls by dose curve; tested in A549 cells; further: potency means the concentration at half of the fitted maximal effect; on the % scale 0 is the no-effect control and ±100 the full control effect; nearly all actives have a fitted effect of over 30% in size
Vaccinia mCherry: inhibitors of vaccinia virus infection (mCherry reporter signal) | Vaccinia virus mCherry reporter infection, fluorescence | Potency, µM (titrated, usually from 36.5 µM), for the others: at the top dose activity change, negative = inhibition, hits mostly inhibitors | actives 0.63% (n = 310,000) | AID 720579; calls by dose curve; tested in A549 cells; further: potency means the concentration at half of the fitted maximal effect; on the % scale 0 is the no-effect control and ±100 the full control effect; nearly all actives have a fitted effect of over 35% in size
Lassa entry inh: Lassa virus entry inhibition; Lassa virus pseudotype entry inhibition, cell reporter; Potency, µM (highest dose often 37.9 µM), inactives show at the top dose activity change, negative = inhibition, hits mostly inhibitors; actives 1.2% (n = 300,000); AID 540256; calls by dose curve; tested in HEK293 cells; further: potency means the concentration at half of the fitted maximal effect; on the % scale 0 is the no-effect control and ±100 the full control effect; nearly all actives have a fitted effect of over 50% in size
Shiga inhibitor: inhibitors of Shiga toxin in Vero cells; Vero cells, Shiga toxin protein synthesis inhibition reporter; inhibition, % at 38.7 µM; actives 9.2% (n = 290,000); AID 2315; in the data active means inhibition mostly above about 28%, no sharp cut-off; inactive means mostly below about 43%; further: 0% is about no effect
MARV entry inh: blocks Marburg virus binding to or entry into cells; Marburg virus pseudotyped entry inhibition, cell reporter; Potency, µM (top dose mostly 37.8 µM), for inactives: top-dose activity change, negative = inhibition, hits mostly inhibitors; actives 1.8% (n = 300,000); AID 540276; calls by dose curve; tested in HEK293 cells; further: potency means the concentration at half of the fitted maximal effect; on the % scale 0 is the no-effect control and ±100 the full control effect
CHX counter: counter-screen for Shiga toxin inhibitors: cycloheximide protein synthesis inhibition; cell reporter, cycloheximide protein synthesis inhibition counterscreen; max response, %; actives 12% (n = 300,000); AID 2314; in the data active means max response mostly above about 13%, no sharp cut-off; inactive means mostly below about 14%; further: read at 38.3 µM for the half of the compounds with a filed dose; 0% is about no effect
The depositor's hits bear a star; i = inactive; u = inconclusive; x = no result given; ! = not confirmed by another sample; [ ] = another dose, or the depositor's remark. Shown is part of a subset that was picked to be rich in hits.

SMILES	Vaccinia Venus	Vaccinia mCherry	Lassa entry inh	Shiga inhibitor	MARV entry inh	CHX counter
O=C(N/N=C/C1CC=CCC1)c1ccc(O)cc1O (centres undefined)	5%	-8%	-1%	34	1%	71*
O=C(Nc1ccccc1C(=O)N/N=C/c1ccc(O)cc1)c1ccccc1	x	x	x	31	x	29*
NC(=O)c1ccc(CSc2nc3ccccc3s2)cc1	-17%	-17%	u	94*	u	48*
CC(Oc1ccc2ccc(=O)oc2c1)C(=O)N1CCOCC1 (centres undefined)	-2%	-17%	24%	x	0%[46.1 µM]	x
O=C(NCCC(=O)N1CCOCCOCCOCCOCC1)OCc1ccccc1	x	x	x	1	x	-2
CN(C(=O)c1ccco1)c1nc(-c2ccccc2)cs1	x	x	x	36*	x	38*
Cc1ccc(C)c(NC(=O)C2CCCN(S(=O)(=O)c3cccnc3)C2)c1 (centres undefined)	x	x	x	25	x	-10
CCCc1c(C(=O)N/N=C(\C)c2ccc(CC(C)C)cc2)nnn1-c1nonc1N	-25%	i	x	x	x	x
CCNC(=O)C1(C)CCN(C(=O)c2cc(OC)c(OC)c(OC)c2)C1 (centres undefined)	-7%	5%	x	x	x	x
S=C(Nc1ccccc1)Nc1ccc(Cl)cc1Cl	-19%	-3%	u	139*	-22%	29*
Cc1cccc(NC(=O)CNC(=O)c2ccc3c(c2)OCO3)n1	-3%	-16%	10%	x	-10%	x
Cc1ccccc1C(=O)O/N=C(\c1ccccc1)c1ccccn1	-29%	-17%	7%	-4	u	8
CCC(=O)N1CCc2cc(Br)cc(S(=O)(=O)CCC(=O)Nc3ccc(C)c(C)c3)c21	5%	-2%	18%[46.1 µM]	x	x	x
Cc1ccnc(NC(=O)CCCc2ccccc2)c1	-6%	i	16%	74*	u	58*
CCOC(=O)c1ccc(NC(=O)N2CCOCC2)cc1	21%	-9%	u	98*	13%	35
COC(=O)N/N=C(\C)c1ccco1	7%	6%	4%	2	-7%[46.1 µM]	2
CS(=O)(=O)N(CC(=O)Nc1ccccc1C(=O)NCCc1ccccc1)c1ccc2c(c1)OCCO2	-24%	-23%	-3%	80	-3%	35*
COc1ccc(N/C=C/C(=O)c2ccc(Oc3ncccn3)cc2)cc1	-3%	-12%	-22%	11	10%	10
Cc1ccc2nc(-c3cccnc3SCC(=O)N3c4ccccc4CC3C)[nH]c2c1 (centres undefined)	-13%	-20%	-7%	136*	u	31*
CNC(=O)c1cc(C(=O)c2ccc(C(F)(F)F)cc2)c[nH]1	-12%	-14%	0%[46.1 µM]	60*	17%[46.1 µM]	27*
CC1(CCc2ccccc2)NC(=S)N(c2ccc(Cl)cc2)N1 (centres undefined)	-25%	-2%	u	59*	1%	36*
CCOc1ccccc1CNS(=O)(=O)c1ccc2c(c1)CCCN2C(C)=O	-10%	-12%	-17%[46.1 µM]	x	x	x
O=C(N/N=C/c1ccc2c(c1)OCO2)C(O)c1ccccc1 (centres undefined)	-2%	-11%	u	54*	u	59*
CC(C)C(=O)Nc1ccc(N2CCOCC2)c(S(=O)(=O)Nc2ccccc2Cl)c1	-14%	-1%	-27%	x	-24%	x
COc1ccc(-c2cc3nc(C)cc(NCCO)n3n2)cc1	-10%	-2%	u	24	11%	22*
SMILES	Vaccinia Venus	Vaccinia mCherry	Lassa entry inh	Shiga inhibitor	MARV entry inh	CHX counter
CCN(C(=O)C1CCCN(c2ncnc3c2nc2n3CCCCC2)C1)c1cccc(C)c1 (centres undefined)	-10%	-16%	u	x	x	x
Cc1cc(C(C)(C)C)ccc1OCCN1CCCC1	-10%	-10%	-3%	-24	u	-3
Cc1nc2ccc(NC(=O)Cc3ccsc3)cc2s1	u	x	3%	25	-1%	28*
Cc1cc(C)nc(SCC(=O)Nc2ccc(S(=O)(=O)Nc3ncccn3)cc2)n1	-12%	-10%	-2%[46.1 µM]	75*	12%[46.1 µM]	35*
O=C(Nc1nc(-c2ccccn2)cs1)C1COc2ccccc2O1 (centres undefined)	u	u	x	11	x	10
CCN(c1ccccc1)S(=O)(=O)c1ccc(Cl)c(NC(=O)COC(=O)c2cc(O)c3ccccc3c2O)c1	x	x	x	36*	x	12*
COc1ccc(C(=O)NCC2CCCO2)cc1 (centres undefined)	-14%	-16%	u	54*	12%	36*
Cc1ccc(NC(=O)CN(C)C(=O)COC(=O)COc2cc(C)cc(C)c2)cc1	2%	i	x	x	x	x
CC(=O)c1cccc(NC(=O)N2CCCc3ccccc32)c1	x	x	6%	58	u	21*
CCN(CC)c1ccc2cc(C(=O)Nc3cccnc3N3CCOCC3)c(=O)oc2c1	x	x	x	-11	x	-2
CN(C)C(=O)CSc1ncccc1-c1nc2ccccc2[nH]1	0%	-7%	6%	-8	0%	1
Cc1cccc(-c2nc(SCC(=O)NCC3CCCO3)c3c(=O)n(C)c(=O)n(C)c3n2)c1 (centres undefined)	-1%	-8%	-6%[46.1 µM]	x	x	x
CC1CCN(S(=O)(=O)c2ccc3c(c2)N(CC(=O)NC(C)c2ccccc2)C(=O)CS3)CC1 (centres undefined)	-14%	-19%	x	x	-6%[46.1 µM]	x
CCCc1cc(=O)n2[nH]c(-c3ccc(Br)cc3)cc2n1	-24%	x	-3%	14*	u	38*
Cc1ccccc1-n1nnnc1SCc1csc(-c2ccccc2)n1	x	x	13µM*	-7	u	-3
CCOC(=O)c1c(C)nc2ccccc2c1-c1ccccc1	-10%	-14%	4%	-11	-1%	-4
CC(=O)c1cccc(NC(=O)c2ccc(-n3c(C)nnc3C)cc2)c1	1%	-3%	1%[46.1 µM]	x	x	x
COc1ccc(C(NC(=O)C(C)C)c2ccc3cccnc3c2O)cc1 (centres undefined)	u	4.5µM*	2.5µM*	-1	u	1
O=C(Cn1c(-c2cccs2)cc2ccccc21)N1CCN(c2ccc(F)cc2)CC1	-6%	-6%	u	x	x	x
Cc1ccc(NC(=S)NCCC2=CCCCC2)cc1	-7%	-10%	1%	89*	u	34*
COCCCNC(=S)NNC(=O)c1ccc(C(C)(C)C)cc1	x	x	x	-19	x	3
Cc1ccc(C(=O)c2cc3c(cc2[N+](=O)[O-])OCCO3)cc1	6%	2%	1%	35	-20%	16*
O=C(Nc1ccncc1)c1ccc(F)cc1	-12%	i	-1%	4	8%	8
Cc1ccnc(N2C(=O)c3ccccc3C2Nc2ccccc2Cl)c1 (centres undefined)	0%	i	x	29*	x	9
CCN(C(=O)CSc1nc2ccccc2nc1Cc1cccc(OC)c1)c1cccc(C)c1	-13%	-7%	7.1µM*	x	x	x
Cc1ccc(NS(=O)(=O)c2ccc(Cl)c(C(=O)Nc3ccccc3-c3nc4ccccc4[nH]3)c2)cc1C	10µM*	u	u	22	u	9
Cn1c(=O)c2c(nc(SCC(=O)Nc3ccccc3F)n2Cc2ccccc2F)n(C)c1=O	-21%	-14%	9%[46.1 µM]	x	7%[46.1 µM]	x

Assay outcomes deposited in PubChem by National Center for Advancing Translational Sciences (NCATS).
